LYPLA1 inh = counter-screen for PME1 inhibitors: inhibitors of human LYPLA1 | recombinant LYPLA1, FP-Rh probe fluorescence polarization | inhibition, % at 5.9 µM | O75608 | 320,000 compounds, 0.16% hits | AID 2174;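 active means inhibition above the mean of all tested compounds plus 3 SD, set per campaign, cut at about 14% in these data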;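 further: inhibitors block serine hydrolase probe labeling of LYPLA1 so polarization falls; 0% = enzyme with DMSO and 100% = wells lacking LYPLA1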
Target sequence (O75608 whole entry, looked up): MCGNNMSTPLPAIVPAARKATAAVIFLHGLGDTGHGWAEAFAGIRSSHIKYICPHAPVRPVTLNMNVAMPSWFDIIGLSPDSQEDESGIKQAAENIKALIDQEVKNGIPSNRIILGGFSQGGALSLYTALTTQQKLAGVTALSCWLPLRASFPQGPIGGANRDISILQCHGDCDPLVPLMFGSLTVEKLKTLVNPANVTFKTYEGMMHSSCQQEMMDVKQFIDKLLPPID
PME-1 primary = PME-1 (human) inhibition; recombinant PME-1, FP-Rh probe fluorescence polarization; inhibition, % at 5.9 µM; 320,000 compounds, 0.53% hits;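 active means inhibition above the campaign mean of all compounds plus 3 SD, cut at about 26% in these data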;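 further: competitive labeling of PME-1 active site by serine hydrolase directed probe; 0% = PME-1 with DMSO and 100% = wells lacking PME-1 enzyme; inhibitors block probe labeling so polarization falls and inhibition rises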
Target sequence (Q9Y570 whole entry, looked up): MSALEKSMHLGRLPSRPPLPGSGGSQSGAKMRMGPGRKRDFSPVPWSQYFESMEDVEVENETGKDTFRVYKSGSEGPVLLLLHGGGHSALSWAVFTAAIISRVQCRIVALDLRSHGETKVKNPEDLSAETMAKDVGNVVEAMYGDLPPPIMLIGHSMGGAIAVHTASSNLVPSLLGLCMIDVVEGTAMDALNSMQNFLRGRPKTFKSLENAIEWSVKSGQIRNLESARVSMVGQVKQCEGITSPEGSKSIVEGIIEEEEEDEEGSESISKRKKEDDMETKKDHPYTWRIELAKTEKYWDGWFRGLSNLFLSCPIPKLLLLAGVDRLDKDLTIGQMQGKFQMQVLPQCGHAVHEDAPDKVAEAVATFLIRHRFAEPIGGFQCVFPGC
Fam108B inh = blocks mouse Fam108B hydrolase in RBBP9 counter-screen | recombinant Fam108B, FP-Rh probe fluorescence polarization | inhibition, % at 9.51 µM | 300,000 compounds, 0.33% hits;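 active means inhibition above the screen mean inhibition plus 3 SD, computed separately per campaign, cut at about 18% in these data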;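 further: inhibitors lower polarization as less probe binds the enzyme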
LYPLA2 inh = blocks human lysophospholipase 2, a PME1 counter-screen. recombinant LYPLA2, FP-Rh probe fluorescence polarization. inhibition, % at 5.9 µM. 320,000 compounds, 0.38% hits;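 active means inhibition above the screen-wide mean plus 3 SD, limit set per campaign, cut at about 26% in these data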;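 further: 0% = LYPLA2 with DMSO and 100% = wells lacking LYPLA2 enzyme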
PREPL inhibitor = inhibits the human prolyl oligopeptidase-like enzyme; AID 2751; 320,000 compounds, 0.68% hits; recombinant PREPL, fluorescence polarization activity-based probe; Q4J6C6; inhibition, % at 5.96 µM; in the data active means inhibition above about 43%;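 further: 0% = enzyme with DMSO and 100% = wells lacking enzyme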
LYPLA1 conf = counter-screen for PME1 inhibitors: confirmation of human LYPLA1 inhibitors | shares compounds with LYPLA1 inh | recombinant LYPLA1, FP-Rh probe fluorescence polarization | inhibition, % at 5.9 µM | 480 compounds, 69% hits;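 active means mean inhibition across replicates above the hit cutoff set in the primary screen, cut at about 15% in these data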;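 further: loss of FP-Rh probe labeling of LYPLA1 seen as lower polarization; 0% = LYPLA1 with DMSO and 100% = wells lacking LYPLA1 enzyme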
LYPLA2 conf = counter-screen for PME1 inhibitors: confirmation of human LYPLA2 inhibitors; shares compounds with LYPLA2 inh; recombinant LYPLA2, FP-Rh probe fluorescence polarization; inhibition, % at 5.9 µM; 1,100 compounds, 72% hits;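 active means mean inhibition across replicates above the hit cutoff set in the primary screen, cut at about 26% in these data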;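 further: blocked labeling of the enzyme by serine hydrolase FP-Rh probe lowers polarization; 0% = enzyme with DMSO and 100% = wells lacking LYPLA2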
Active calls of the source: *; . = not tested or not shown. Hits are enriched below; roughly 1.3% of the tested compounds scored in any of these assays.

SMILES	LYPLA1 inh	PME-1 primary	Fam108B inh	LYPLA2 inh	PREPL inhibitor	LYPLA1 conf	others
COc1ccc(C(=O)NC(=S)Nc2ccc(N3CCOCC3)c(Cl)c2)cc1[N+](=O)[O-]	50*	1	-6	60*	12	54*	LYPLA2 conf=61*
O=C(CSCc1ccccc1Br)Nc1ccccc1	16*	3	-3	37*	-3	32*	LYPLA2 conf=47*
Cc1c(CCOC(=O)c2ccc(Cl)cc2Cl)sc[n+]1CC(=O)c1ccccc1	.	.	.	.	-17	.
COc1ccc(S(=O)(=O)N(C)CC(=O)N2CCCCCC2)cc1OC	-3	4	-6	1	18	.
N#Cc1c(N)nc(SCc2ccncc2)c(C#N)c1-c1cccs1	39*	15	-2	42*	-6	41*	LYPLA2 conf=43*
COc1cc([C@H]2Oc3cc([C@H]4Oc5cc(O)cc(O)c5C(=O)[C@@H]4O)ccc3O[C@@H]2CO)ccc1O	21*	1	0	70*	11	37*	LYPLA2 conf=75*
CCc1ccc(C(C)(O)C(CN2CCOCC2)c2ccccc2)cc1 (centres undefined)	0	1	2	-2	3	.
Cc1ccc(CNC(=O)c2c(-c3ccccc3Cl)noc2C)cc1	-4	-3	-2	2	-4	.
O=C(Nc1ccc(F)cc1)C1CCCN(C2=NS(=O)(=O)c3ccccc32)C1 (centres undefined)	-6	10	.	-5	2	.
COc1cc(CC(=O)Nc2sccc2C(N)=O)cc(OC)c1OC	-2	-10	0	-1	1	.
OC[C@@H](O)[C@H](O)C(/C=N/Nc1ccccc1)=N\Nc1ccccc1	1	8	-3	2	8	.
COc1ccccc1/C=C/C=N/N1CCN(Cc2ccc(Cl)cc2)CC1	19*	1	0	21	28	26*
O=C(CCCn1c(=O)[nH]c2ccccc2c1=O)Nc1ccc(F)cc1	-2	13	2	-5	9	.
COC(=O)CNC(=O)c1sc2ncn(CC(=O)Nc3ccc(C)c(Cl)c3)c(=O)c2c1C	-9	-5	-1	40*	-12	.	LYPLA2 conf=46*
O=C1c2cccc3c(N4CCCCC4)ccc(c23)C(=O)N1CCO	3	-4	-3	2	21	.
CNc1ccc(/C=C(\CCC(=O)O)c2nc3ccccc3s2)cc1[N+](=O)[O-]	16*	25	13	11	24	22*
O=C(COc1coc(CN2CCCc3ccccc32)cc1=O)Nc1ccccc1	0	1	0	-4	2	.
COn1c(-c2ccccc2)nc2ccc(Cl)cc21	50*	3	-1	-3	2	-1
Cc1ccc(OCC(=O)NNC(=O)c2ccccc2OCc2c(C)noc2C)cc1	3	3	-3	6	14	.
COc1ccc(-n2nc(C(=O)NCC(=O)N3CCN(Cc4ccc5c(c4)OCO5)CC3)c3ccccc3c2=O)cc1OC	50*	-17	1	74*	-6	63*	LYPLA2 conf=82*
Nc1nc(-c2ccco2)c(-c2ccco2)s1	-3	1	14	-2	11	.
O=C(CCN1CCN(c2ccc([N+](=O)[O-])cc2)CC1)c1ccc(Cl)cc1	37*	-1	0	73*	7	47*	LYPLA2 conf=79*
NC(=S)Nc1cccc2cccnc12	2	0	3	9	16	.
N#Cc1c(NC(=O)CN2CCN(C(=O)c3ccco3)CC2)sc2c1CCCCC2	51*	2	0	18	16	56*
CCOC(=O)N1CCN(C(=O)c2cc(COc3cccc(C(F)(F)F)c3)on2)CC1	1	4	5	4	17	.
SMILES	LYPLA1 inh	PME-1 primary	Fam108B inh	LYPLA2 inh	PREPL inhibitor	LYPLA1 conf	others
CCN(CC(=O)NCc1ccc(F)cc1)C(=O)CCNS(=O)(=O)c1cccc(C)c1	-3	-3	.	3	9	.
COCCn1c(=NC(=O)CN2C(=O)CCC2=O)sc2cc(S(N)(=O)=O)ccc21	-1	-7	3	2	-4	.
O=C1Cc2ccccc2C(c2ccc(Br)cc2)N1 (centres undefined)	22*	-1	-2	30*	-1	29*	LYPLA2 conf=27*
Cc1c(Br)c([N+](=O)[O-])nn1CC(=O)Nc1ccc(Cc2ccncc2)cc1	23*	0	0	59*	34	35*	LYPLA2 conf=67*
CCOC(=O)CSc1nnc(CSc2nc3sc4c(c3c(=O)[nH]2)CCCC4)n1-c1ccccc1	16*	3	1	77*	4	15*	LYPLA2 conf=80*
COc1ccc(S(=O)(=O)N(C)CC(=O)N2CCN(c3ccc(F)cc3)CC2)cc1OC	22*	3	-2	37*	9	21*	LYPLA2 conf=33*
C=CCSc1nnc(CCCCCN2C(=O)c3cccc4cccc(c34)C2=O)o1	27*	-2	-1	10	9	39*
Cc1ccc(SCc2cc(=O)c3c(=O)n(-c4ccccc4)[nH]c3[nH]2)cc1	0	3	5	3	4	.
COc1ccc(Cc2nnc(SCC(=O)N3CCN(c4ccccc4)CC3)o2)cc1	24*	0	4	-2	-3	30*
CC(Oc1cccc(Cl)c1)C(=O)N(C)CC(=O)Nc1ccc(N2CCOCC2)cc1 (centres undefined)	3	3	3	3	17	.
CCc1ccc(/C(C)=N/NC(=O)CNC(=O)/C=C/c2ccco2)cc1	-10	-9	-7	-9	2	.
Cc1ccc(Oc2coc3cc(OC(=O)c4cccs4)ccc3c2=O)cc1	2	-6	-5	48*	39	.	LYPLA2 conf=44*
NC1=NC(=O)/C(=C/C=C/c2cccs2)S1	-1	-4	1	2	12	.
COc1ccc(/C(C)=N/NC(=O)CNC(=O)c2cccnc2)c(OC)c1	3	2	5	2	-7	.
Cc1ccc(NS(=O)(=O)c2cccc(C(=O)N3CCN(c4ncccn4)CC3)c2)cc1	24*	31*	.	50*	18	-1	LYPLA2 conf=2
Cc1ccccc1S(=O)(=O)Oc1cccc2c(O)cccc12	-4	0	2	-7	-2	.
Cc1ncc(CO)c2cc(C(=O)Nc3ccccc3Cl)c(=Nc3cccc(C(N)=O)c3)oc12	2	1	0	-4	30	.
O=C(CCOc1ccccc1)Nc1ccnn1C1CCN(CCc2ccccc2)CC1	-2	-1	2	6	10	.
O=c1ccc2ccc(Oc3ccc([N+](=O)[O-])cc3Cl)cc2o1	16*	7	3	70*	27	22*	LYPLA2 conf=66*
